# According to PubChem BioAssay AID662 (National Center for Advancing Translational Sciences (NCATS), 2007):
# About 1,800 (2.5%) of roughly 71,000 compounds were called active. About 26% were inconclusive and are not listed. The call rests on the fitted dose curve; in most records, active means well fitted activation curve with a large enough effect in the signal ratio, with a control signal flat (not every such curve was filed as active); inconclusive means small, poorly fitted or top-dose-only effect, or effect the other way, or a change in a side signal; inactive means flat fitted curve, though single readings scatter; the % refers to the signal ratio. Only a selection was taken, and actives are over-represented in it overall.
# Assay: Cell signaling CRE-BLA (Fsk stim); on activity change, negative = inhibition: % of control where 0% means no effect
# Settings: CHO CRE-bla reporter (cAMP response element driving beta-lactamase), forskolin EC10, beta-lactamase ratio; series mostly up to 38.2 µM; activity change, negative = inhibition: at the top concentration
# Excerpt: NIH Molecular Libraries Screening Centers Network [MLSCN]
# NIH Chemical Genomics Center [NCGC]
# Assay Provider: Marshall W. Nirenberg, U.S. National heart lung & blood institute
# Memories persist for different lengths of time, from seconds or minutes to a lifetime. There are two kinds of memory: short-term memory (STM) and long-term memory (LTM). STM lasts for minutes to hours, which maybe mediated by modifications of molecules involved in synaptic functions. LTM lasts for days or longer, and may be due to the formation of new synapses or restructuring of existing synapses. LTM, but not STM, requires gene transcription and synthesis of proteins. CREB (cyclic-AMP Responsive Element Binding Protein) is one of the candidates plays an important role for enhancement of some types of LTM. CREB, a family of transcription factors, regulates the transcription of genes containing cAMP Responsive Elements (CRE). CRE is a nucleotide sequence often found in the promoter regions of genes that are binding sites for CREB.
# Using a beta-lactamase reporter-gene under control of cAMP responsive element, a cell-based assay [CellSensor(TM) CRE-bla CHO developed by Invitrogen Corp.] was used to measure forskolin-induced signaling. Library compounds were measured for their ability to modulate positively or negatively the action of EC10 NKH 477, a water soluble forskolin, on reporter gene activity. Compounds were screened in a titration series in 1536-well format. Positive and negative modulators were identified based on the AC50 values derived from the screening data.
# NCGC Assay Protocol Summary
# 2000 cells/5uL in Opti-MEM medium containing 0.5% dialyzed FBS, 0.1 mM NEAA, 1 mM sodium pyruvate and 10 mM HEPES was dispensed into 1536-well plates and cells were cultured at 37 degrees Celsius overnight. […] And then the plates were incubated at 37 degrees Celsius for 3 hours. 1 uL of CCF4-dye mixture was added to each well. After incubated at room temperature for 2 hours the plates were measured on an EnVision plate reader at Excitation 405nm, Emission1=460nm and Emission 2=530nm. The %Activity was determined from the ratio of 460nm/530nm.
# Keywords: NIH Roadmap, MLSCN, MLSMR, qHTS, NCGC, CRE, beta-lactamase reporter-gene assay.
# Potency means the concentration at half of the fitted maximal effect.
SMILES,"activity change, negative = inhibition",Potency
O=C(c1cc(S(=O)(=O)N2CCOCC2)ccc1F)N1CCC2(CC1)OCCO2,-0.495% (inactive),–
CCCCCCN=C(CC)c1c(O)n(CCCC)c(=O)[nH]c1=O,–,10 µM (active)
ClC(Cl)(Cl)c1ccccc1,–,inactive
ClC(Cl)=C(Cl)C(Cl)=C(Cl)Cl,-6.71% (inactive),–
CCC(=NCCCO)c1c(O)n(-c2ccc(OC)cc2)c(=O)[nH]c1=O,6.61% (inactive),–
O=C(c1cc2nc(-c3ccccc3)cc(-c3ccccc3)n2n1)N1CCC2(CC1)OCCO2,–,2.51 µM (active)
Cc1cc(-c2ccc(N)c(C)c2)ccc1N,2.87% (inactive),–
C[C@@]1([C@@H](NP(=O)(c2ccccc2)c2ccccc2)c2ccccc2)C[C@H]1CCO,-6.41% (inactive),–
N[C@H](Cc1o[nH]c(=O)c1Cl)C(=O)O,-13.5% (inactive),–
COc1ccc(S(=O)(=O)NCc2ccc(C(=O)N3CCC4(CC3)OCCO4)cc2)cc1,-18% (inactive),–
